# The supplement of paper PMC11732987, “Enantioselective OTUD7B fragment discovery through chemoproteomics screening and high-throughput optimisation” (Communications Chemistry, 2025)
# A number with no mark means an inactive call.
# How the values were obtained:
# Test in all cases: log2 ratio of Biotin-Ahx-Ub-VS probe labelling (fragment/DMSO); higher = less target engagement (more negative = stronger competition), active = hit call of the paper (q ≤ 0.05, log2 ratio ≤ -1)
# Conditions in all cases: compound concentration: 200 uM; treatment time: 3 h
# USP19 = target: T1, USP19 (UniProt O94966)
# T1 sequence (whole entry): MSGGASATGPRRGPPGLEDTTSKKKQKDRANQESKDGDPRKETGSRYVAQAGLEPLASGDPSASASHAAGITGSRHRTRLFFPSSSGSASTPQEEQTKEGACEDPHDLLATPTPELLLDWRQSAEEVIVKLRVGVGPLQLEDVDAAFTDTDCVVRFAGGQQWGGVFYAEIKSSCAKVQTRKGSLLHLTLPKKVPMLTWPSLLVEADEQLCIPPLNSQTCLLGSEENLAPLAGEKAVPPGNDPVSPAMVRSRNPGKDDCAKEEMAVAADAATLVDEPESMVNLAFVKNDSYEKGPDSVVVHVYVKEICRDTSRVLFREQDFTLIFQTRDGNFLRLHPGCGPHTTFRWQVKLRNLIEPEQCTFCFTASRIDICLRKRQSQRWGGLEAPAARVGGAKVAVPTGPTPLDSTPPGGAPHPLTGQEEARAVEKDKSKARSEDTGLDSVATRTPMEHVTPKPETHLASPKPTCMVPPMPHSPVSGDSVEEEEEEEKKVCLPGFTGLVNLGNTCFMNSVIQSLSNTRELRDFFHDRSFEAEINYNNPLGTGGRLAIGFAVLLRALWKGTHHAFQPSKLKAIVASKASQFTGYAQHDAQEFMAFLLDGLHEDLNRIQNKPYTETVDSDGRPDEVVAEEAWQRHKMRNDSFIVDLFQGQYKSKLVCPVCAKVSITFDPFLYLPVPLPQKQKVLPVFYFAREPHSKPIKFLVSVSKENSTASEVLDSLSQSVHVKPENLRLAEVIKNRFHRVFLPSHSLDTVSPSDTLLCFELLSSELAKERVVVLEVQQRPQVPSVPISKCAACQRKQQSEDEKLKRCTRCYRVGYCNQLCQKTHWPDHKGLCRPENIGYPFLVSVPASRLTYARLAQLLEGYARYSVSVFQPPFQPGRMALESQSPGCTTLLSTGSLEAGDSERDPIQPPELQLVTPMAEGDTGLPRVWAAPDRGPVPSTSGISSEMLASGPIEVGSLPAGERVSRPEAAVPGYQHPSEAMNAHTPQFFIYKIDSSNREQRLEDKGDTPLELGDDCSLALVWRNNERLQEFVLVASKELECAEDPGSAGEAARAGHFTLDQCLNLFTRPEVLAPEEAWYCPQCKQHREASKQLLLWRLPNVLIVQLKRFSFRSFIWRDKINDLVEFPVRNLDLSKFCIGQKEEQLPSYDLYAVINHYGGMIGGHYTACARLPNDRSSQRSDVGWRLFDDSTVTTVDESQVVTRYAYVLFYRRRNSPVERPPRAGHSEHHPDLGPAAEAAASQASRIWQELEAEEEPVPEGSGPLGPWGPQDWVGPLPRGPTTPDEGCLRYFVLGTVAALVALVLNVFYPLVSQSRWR
# Procedure, shortened: (§1)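 Each value is an average log2 ratio of fragment to vehicle, tested by unpaired t-test. The underlying Spectronaut label-free quantities were global-median-normalised, and only proteins with ≥2 unique peptides were included. Triplicate HEK293T lysate samples (495 µg) were exposed to fragment at 200 µM or vehicle for 3 h, then to Biotin-Ahx-Ub-VS at 0.5 µM final for 1 h, before NeutrAvidin enrichment of labelled DUBs, LysC and trypsin digestion, and diaPASEF LC-MS/MS.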
# USP24 = USP24 (UniProt Q9UPU5)
# Procedure, shortened: as §1
# USP25 = target: T2, USP25 (UniProt Q9UHP3)
# T2 sequence (whole entry): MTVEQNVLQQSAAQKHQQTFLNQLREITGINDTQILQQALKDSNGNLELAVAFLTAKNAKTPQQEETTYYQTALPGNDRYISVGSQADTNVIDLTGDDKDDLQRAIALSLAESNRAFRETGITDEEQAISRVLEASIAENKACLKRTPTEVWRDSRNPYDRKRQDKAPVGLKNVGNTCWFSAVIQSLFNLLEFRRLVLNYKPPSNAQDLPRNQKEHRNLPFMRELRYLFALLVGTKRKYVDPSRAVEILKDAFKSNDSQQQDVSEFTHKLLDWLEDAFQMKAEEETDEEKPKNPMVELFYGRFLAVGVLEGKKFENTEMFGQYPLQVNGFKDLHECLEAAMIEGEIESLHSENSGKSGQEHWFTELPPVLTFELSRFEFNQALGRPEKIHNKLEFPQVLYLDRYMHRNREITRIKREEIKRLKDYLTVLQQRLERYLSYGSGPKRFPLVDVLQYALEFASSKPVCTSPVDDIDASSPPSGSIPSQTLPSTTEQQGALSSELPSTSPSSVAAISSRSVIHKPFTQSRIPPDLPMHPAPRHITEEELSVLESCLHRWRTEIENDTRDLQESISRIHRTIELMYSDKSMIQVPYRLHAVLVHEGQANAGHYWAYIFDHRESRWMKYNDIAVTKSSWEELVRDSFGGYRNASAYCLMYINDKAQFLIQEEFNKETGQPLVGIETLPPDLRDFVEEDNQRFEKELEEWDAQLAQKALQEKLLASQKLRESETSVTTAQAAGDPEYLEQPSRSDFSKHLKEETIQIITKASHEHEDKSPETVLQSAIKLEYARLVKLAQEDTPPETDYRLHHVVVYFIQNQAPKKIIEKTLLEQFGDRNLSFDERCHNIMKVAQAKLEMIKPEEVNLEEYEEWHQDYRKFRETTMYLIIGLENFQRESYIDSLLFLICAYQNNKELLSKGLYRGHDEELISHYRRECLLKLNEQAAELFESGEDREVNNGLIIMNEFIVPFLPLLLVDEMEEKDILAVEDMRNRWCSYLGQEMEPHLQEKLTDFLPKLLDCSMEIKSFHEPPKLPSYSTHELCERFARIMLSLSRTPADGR
# Procedure, shortened: as §1
# USP28 = target: T3, USP28 (UniProt Q96RU2)
# T3 sequence (whole entry): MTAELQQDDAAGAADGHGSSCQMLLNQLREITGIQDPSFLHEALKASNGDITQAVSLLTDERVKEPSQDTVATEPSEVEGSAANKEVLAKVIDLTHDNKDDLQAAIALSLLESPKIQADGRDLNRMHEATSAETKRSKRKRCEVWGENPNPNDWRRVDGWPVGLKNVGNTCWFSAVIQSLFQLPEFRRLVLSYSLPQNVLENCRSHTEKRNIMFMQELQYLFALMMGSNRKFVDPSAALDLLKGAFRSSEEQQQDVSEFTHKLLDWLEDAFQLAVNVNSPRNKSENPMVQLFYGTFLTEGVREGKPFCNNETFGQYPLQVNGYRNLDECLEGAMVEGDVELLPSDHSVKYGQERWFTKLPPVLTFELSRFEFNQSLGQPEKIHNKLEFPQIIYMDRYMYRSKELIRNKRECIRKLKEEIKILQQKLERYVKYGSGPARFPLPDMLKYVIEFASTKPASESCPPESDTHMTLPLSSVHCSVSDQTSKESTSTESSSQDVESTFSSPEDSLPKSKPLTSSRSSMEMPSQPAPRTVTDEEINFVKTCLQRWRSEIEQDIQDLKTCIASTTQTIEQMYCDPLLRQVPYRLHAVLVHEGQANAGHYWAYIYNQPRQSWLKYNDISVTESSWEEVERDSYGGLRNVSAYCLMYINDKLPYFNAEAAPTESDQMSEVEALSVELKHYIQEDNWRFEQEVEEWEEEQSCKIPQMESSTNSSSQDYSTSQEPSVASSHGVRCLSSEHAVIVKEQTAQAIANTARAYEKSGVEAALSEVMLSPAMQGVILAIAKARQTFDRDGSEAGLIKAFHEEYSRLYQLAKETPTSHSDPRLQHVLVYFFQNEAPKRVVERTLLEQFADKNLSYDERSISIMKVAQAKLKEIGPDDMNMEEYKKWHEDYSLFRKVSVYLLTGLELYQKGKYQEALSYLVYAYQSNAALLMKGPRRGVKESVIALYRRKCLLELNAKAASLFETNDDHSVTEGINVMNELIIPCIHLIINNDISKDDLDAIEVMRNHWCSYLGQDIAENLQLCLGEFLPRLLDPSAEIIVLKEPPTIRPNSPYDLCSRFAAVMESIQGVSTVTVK
# Procedure, shortened: as §1
# Chain of USP24 (Q9UPU5 whole entry): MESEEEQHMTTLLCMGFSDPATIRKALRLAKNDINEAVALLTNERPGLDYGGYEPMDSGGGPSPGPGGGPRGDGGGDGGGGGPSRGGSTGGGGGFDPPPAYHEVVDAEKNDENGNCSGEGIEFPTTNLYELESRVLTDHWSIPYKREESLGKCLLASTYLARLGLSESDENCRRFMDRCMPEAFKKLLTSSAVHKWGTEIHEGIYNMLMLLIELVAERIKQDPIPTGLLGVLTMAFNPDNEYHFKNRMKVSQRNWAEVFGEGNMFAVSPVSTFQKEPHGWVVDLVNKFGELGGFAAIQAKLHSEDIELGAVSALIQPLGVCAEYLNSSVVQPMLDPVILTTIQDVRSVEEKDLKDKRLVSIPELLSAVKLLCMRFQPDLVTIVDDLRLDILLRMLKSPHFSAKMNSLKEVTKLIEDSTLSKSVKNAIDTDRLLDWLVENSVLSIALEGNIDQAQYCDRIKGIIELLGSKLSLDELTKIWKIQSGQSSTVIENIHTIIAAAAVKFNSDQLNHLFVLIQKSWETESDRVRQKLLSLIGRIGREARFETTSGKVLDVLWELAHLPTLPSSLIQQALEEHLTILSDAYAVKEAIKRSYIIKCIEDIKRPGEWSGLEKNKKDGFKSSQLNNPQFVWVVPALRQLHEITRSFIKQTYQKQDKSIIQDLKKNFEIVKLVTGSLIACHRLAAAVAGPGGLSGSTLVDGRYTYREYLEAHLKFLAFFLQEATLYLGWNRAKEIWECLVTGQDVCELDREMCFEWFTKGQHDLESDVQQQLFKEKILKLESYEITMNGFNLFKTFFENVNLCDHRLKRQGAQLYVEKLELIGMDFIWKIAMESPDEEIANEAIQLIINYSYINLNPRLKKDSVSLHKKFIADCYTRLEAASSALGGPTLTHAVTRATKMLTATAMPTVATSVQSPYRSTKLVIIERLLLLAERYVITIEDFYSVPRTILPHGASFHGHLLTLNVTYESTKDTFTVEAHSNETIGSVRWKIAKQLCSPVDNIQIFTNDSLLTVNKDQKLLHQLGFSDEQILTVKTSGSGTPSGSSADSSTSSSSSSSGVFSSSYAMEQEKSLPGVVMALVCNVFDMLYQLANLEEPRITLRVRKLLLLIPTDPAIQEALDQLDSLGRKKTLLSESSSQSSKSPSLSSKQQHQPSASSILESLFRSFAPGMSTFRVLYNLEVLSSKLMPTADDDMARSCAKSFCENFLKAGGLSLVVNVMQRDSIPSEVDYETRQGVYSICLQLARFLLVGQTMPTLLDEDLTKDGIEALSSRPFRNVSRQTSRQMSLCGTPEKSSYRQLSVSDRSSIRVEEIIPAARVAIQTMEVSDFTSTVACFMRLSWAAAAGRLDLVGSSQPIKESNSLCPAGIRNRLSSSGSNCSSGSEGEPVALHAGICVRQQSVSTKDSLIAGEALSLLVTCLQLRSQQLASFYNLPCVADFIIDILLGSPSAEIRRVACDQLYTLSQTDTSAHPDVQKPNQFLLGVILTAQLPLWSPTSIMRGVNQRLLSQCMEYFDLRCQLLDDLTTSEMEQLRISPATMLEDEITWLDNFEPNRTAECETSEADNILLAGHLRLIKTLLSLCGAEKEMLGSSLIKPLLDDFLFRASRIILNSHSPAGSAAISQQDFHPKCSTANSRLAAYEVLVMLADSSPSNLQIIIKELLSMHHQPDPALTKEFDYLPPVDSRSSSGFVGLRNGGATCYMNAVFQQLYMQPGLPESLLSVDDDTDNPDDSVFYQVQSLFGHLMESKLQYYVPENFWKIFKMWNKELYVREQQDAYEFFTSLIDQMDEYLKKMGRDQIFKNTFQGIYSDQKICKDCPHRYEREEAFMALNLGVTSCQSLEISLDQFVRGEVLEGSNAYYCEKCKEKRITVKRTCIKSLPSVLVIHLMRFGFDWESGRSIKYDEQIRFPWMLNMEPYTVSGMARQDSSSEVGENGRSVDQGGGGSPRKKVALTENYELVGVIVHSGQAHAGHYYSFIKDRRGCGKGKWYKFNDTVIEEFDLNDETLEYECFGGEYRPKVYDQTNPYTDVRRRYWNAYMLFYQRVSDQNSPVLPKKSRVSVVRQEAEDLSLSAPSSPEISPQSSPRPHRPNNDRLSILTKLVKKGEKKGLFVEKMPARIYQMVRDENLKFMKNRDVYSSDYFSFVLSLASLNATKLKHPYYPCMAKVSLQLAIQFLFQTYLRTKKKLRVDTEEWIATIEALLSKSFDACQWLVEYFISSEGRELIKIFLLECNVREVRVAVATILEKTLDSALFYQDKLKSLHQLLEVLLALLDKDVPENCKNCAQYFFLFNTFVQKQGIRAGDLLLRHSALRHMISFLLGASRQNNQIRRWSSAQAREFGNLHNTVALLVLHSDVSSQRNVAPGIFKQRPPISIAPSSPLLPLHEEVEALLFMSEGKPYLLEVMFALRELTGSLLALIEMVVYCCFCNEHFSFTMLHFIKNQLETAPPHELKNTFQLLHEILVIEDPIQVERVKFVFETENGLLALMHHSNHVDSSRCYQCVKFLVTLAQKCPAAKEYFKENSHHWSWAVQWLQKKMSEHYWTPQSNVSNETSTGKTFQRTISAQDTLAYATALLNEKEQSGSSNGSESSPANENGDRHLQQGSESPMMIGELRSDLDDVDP
compound,measurement,setting,value
O=C(CCl)N1c2ccccc2NC(=O)C12CCCC2,log2 ratio of Biotin-Ahx-Ub-VS probe labelling,USP19,-0.0862
same,log2 ratio of Biotin-Ahx-Ub-VS probe labelling,USP24,-2.66 (active)
same,log2 ratio of Biotin-Ahx-Ub-VS probe labelling,USP25,-0.252
same,log2 ratio of Biotin-Ahx-Ub-VS probe labelling,USP28,-0.397
